PubChem BioAssay AID977606 (Broad Institute, 2014)
Out of some 1,500 compounds screened, about 430 (29%) were called active. No rule for the calls is given here. Not all results are given here. Entries with a potency or affinity are not part of this list.

assay: insulin secretion activators without glucose, dose response, counter-screen for glucose-dependent insulin secretion activators, cell-based, INS-1E, Gaussia luciferase, luminescence, cherry-pick (AID 977606); conditions: INS-1E Gaussia luciferase insulin secretion, no glucose, 100% = twice neutral-control luminescence; series mostly up to 35 µM; activation: at the top concentration;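 also: 0% = median of neutral control wells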

| Structure (SMILES) | activation |
| --- | --- |
| Cc1ccc(-c2csc(NC(=O)CCCc3cccs3)n2)cc1 | -13.3% (inactive) |
| O=C(Cc1csc(NC(=O)c2ccccc2)n1)NO | 4.16% (inactive) |
| CCc1c(C(=O)Nc2ccc(C)c(C)c2)[nH]c(C)c1C(C)=O | -2.69% (inactive) |
| CC(=O)Nc1ccc(-c2ccnc3c2CC(C)(C(=O)Nc2cccc(OC(F)(F)F)c2)O3)cc1 (stereo unspecified) | -18% (inactive) |
| CCSc1ncnc2c(C#N)c3n(c12)CCCCC3 | -23.6% (inactive) |
| CN1CCCC1CCNC1C2CC3CC(C2)CC1C3 (stereo unspecified) | 10.6% (inactive) |
| Cc1c(C(=O)N(C)CCc2cnn(C)c2)oc2c(F)cccc12 | -6.35% (inactive) |
| COC(=O)C[C@@H]1OC[C@H](C(C)C)N1S(=O)(=O)c1ccc(C)cc1 | -4.61% (inactive) |
| Cc1ccc(-n2nc3c(c2NC(=O)C2CC2)CS(=O)(=O)C3)cc1 | -70.2% (inactive) |
| CCc1cc(=O)oc2c(CNCc3ccc(OC)cc3OC)c(O)c(Cl)cc12 | 3.11% (inactive) |
| COc1ccc(S(=O)(=O)N2CCCCC2)cc1NC(=O)C1CCCC1 | 13.5% (inactive) |
| CN1CCN(c2ccc(NC(=O)c3ccc(Oc4ccccc4)cc3)cc2)CC1 | 12.1% (inactive) |
| N#Cc1cnn2c(C(F)(F)F)cc(-c3ccccc3)nc12 | -6.6% (inactive) |
| CCCCc1nnc2c(N(C)S(=O)(=O)c3ccccc3)nc3ccccc3n12 | 26.2% (inactive) |
| O=C(CCn1nc(-c2ccc(Cl)cc2)ccc1=O)NCCCN1CCCCCC1 | -10.3% (inactive) |
| COc1ccc(-n2c3c(c(=O)[nH]c2=O)C(NS(=O)(=O)c2ccc(Cl)cc2)(C(F)(F)F)C(=O)N3)cc1 (stereo unspecified) | -6.54% (inactive) |
| Cc1cc(-c2ccc(Cl)cc2)n2nc(C)cc2n1 | 9.9% (inactive) |
| O=C(NCCc1ccccc1)c1cc(-c2ccc3c(c2)OCO3)on1 | -11.9% (inactive) |
| CCOc1cccc2cc(C(=O)Nc3cc(C)on3)c(=O)oc12 | -5.12% (inactive) |
| CC(=O)Cc1nsc(NC(=O)c2ccc(-c3cccc(Cl)c3)o2)n1 | 13.1% (inactive) |
| CCOc1ccc(CCNC(=O)c2cc(C)on2)cc1OCC | 17.1% (inactive) |
| CC(=O)c1cccc(NC2c3ncccc3C(=O)N2Cc2ccco2)c1 (stereo unspecified) | 5.07% (inactive) |
| COC(C)(C)c1cc(C(C)(C)C)nc(N)n1 | -4.56% (inactive) |
| O=C(O)CCN1c2ccccc2Sc2ccccc21 | -13.1% (inactive) |

| Structure (SMILES) | activation |
| --- | --- |
| CC1=NN(C(N)=S)C(=O)C1N=Nc1ccccc1C (stereo unspecified) | -12.7% (inactive) |
| O=c1cc(-c2cccc(Br)c2)nc(-c2ccccc2F)o1 | 18.6% (inactive) |
| COc1cccc(-c2nnn(CC(=O)O)n2)c1 | -2.57% (inactive) |
| C1CCN(CCCNC2C3CC4CC(C3)CC2C4)C1 (stereo unspecified) | 5.94% (inactive) |
| CC(=O)Nc1nc(CC(C)C)cc(-c2ccco2)c1C#N | -11.2% (inactive) |
| CC(C(=O)N1CCC(C(N)=O)CC1)N(c1ccc(Oc2ccccc2)cc1)S(C)(=O)=O (stereo unspecified) | 2.24% (inactive) |
| COc1ccc(C(=O)NCC(=O)OCC(=O)Nc2ccc(C)c(S(=O)(=O)N(C)C)c2)cc1OC | 13.4% (inactive) |
| c1nc(N2CCOCC2)c2c3c(sc2n1)CCCC3 | 3.5% (inactive) |
| N#CC1=C(N)Oc2nc(-c3ccccc3)[nH]c2C1c1cccnc1 (stereo unspecified) | 6.08% (inactive) |
| COc1cc(/C=N/NC(=O)C(C)n2nnc3ccccc32)ccc1O (stereo unspecified) | 20.6% (inactive) |
| CCC(=O)Nc1ccc(C(=O)N/N=C/c2cccnc2)cc1 | -9.47% (inactive) |
| COc1ccc(N2CCN(S(=O)(=O)c3ccc(-c4cc(C)no4)s3)CC2)cc1 | -0.25% (inactive) |
| Cc1ccc(S(=O)(=O)N2CCN(C(=O)COC(=O)c3ccc(O)cc3)CC2)c(C)c1 | -21.2% (inactive) |
| Cc1ccc(C(C)C)c(OCCNCCc2ccccc2)c1 | 296% (inactive) |
| Cc1nn(-c2ccccc2)c2c1C(O)CC(C)(C)C2 (stereo unspecified) | 8.92% (inactive) |
| CC/C(O)=C1\C(=O)CC(c2ccccc2)CC1=NC(C)C (stereo unspecified) | -3.66% (inactive) |
| COc1ccc(CCNC(=O)COC(=O)c2cncc(Br)c2)cc1OC | -8.17% (inactive) |
| CCc1ccc(OCC(=O)NC(=S)Nc2ccc(C)cc2C)c(Br)c1 | -3.07% (inactive) |
| CCOC(=O)C1=NN(C(=O)Nc2cccc(C(F)(F)F)c2)C2C(=O)N(c3cccc(C(F)(F)F)c3)C(=O)C12 (stereo unspecified) | -8.05% (inactive) |
| C[C@@H]1CC2=C(C(=O)OC(C)(C)O2)[C@H](c2ccc(Cl)cc2)O1 | 14.6% (inactive) |
| Cn1c(=O)c(=O)n(C)c2cc(S(=O)(=O)N3CCN(c4ccc(F)cc4)CC3)ccc21 | -6.48% (inactive) |
| COc1ccc(C2=NOC(C(=O)NCc3ccccn3)C2)cc1OC (stereo unspecified) | -18.3% (inactive) |
| COc1ccc(-c2cnc(N)nc2-c2ccc(OC)cc2)cc1 | -4.31% (inactive) |
| CCOc1ccc(CCNC(=O)COC(=O)c2cccnc2SC)cc1OCC | 9.47% (inactive) |

| Structure (SMILES) | activation |
| --- | --- |
| CC(C)c1ccc2oc(=O)cc(CN3CCCCC3)c2c1 | 3.9% (inactive) |
| CC1=C(C(=O)N2CCOCC2)CC(CC(=O)NCCCN(C)C)C(=O)N1CCCN1CCCC1=O (stereo unspecified) | 0.538% (inactive) |
| COc1ccc(CCN=C(N)NS(=O)(=O)c2ccc(C)c(C)c2)cc1OC | 5.18% (inactive) |
| CC1CC(C)CN(CC(O)COCc2ccccc2F)C1 (stereo unspecified) | -3.98% (inactive) |
| O=C(N1CCOCC1)N1CCN(c2ccccn2)CC1 | 11.2% (inactive) |
| CCN(Cc1ccncc1)C(=O)c1cccc(S(=O)(=O)N2CCCCC2)c1 | 7.23% (inactive) |
| COc1ccc(N2CCN(C(c3cccs3)C(C)NC(=O)C(=O)N3CCOCC3)CC2)cc1 (stereo unspecified) | 49.4% (inactive) |
| O=C(NNC1CCN(Cc2ccccc2)CC1)c1ccccc1 | -7.54% (inactive) |
| CN(Cc1ccc(OCC(O)CN(C)Cc2ccccc2)cc1)Cc1nccn1C (stereo unspecified) | 6.67% (inactive) |
| CC(NC1CCN(Cc2ccccc2)CC1)c1ccc(F)cc1 (stereo unspecified) | -0.389% (inactive) |
| CC(Oc1ccccc1Cl)C(=O)Nc1ccc(S(=O)(=O)Nc2nccs2)cc1 (stereo unspecified) | 2.94% (inactive) |
| CCNc1nc(NC(C)CC)nc(ON=C(C)C)n1 (stereo unspecified) | 7.53% (inactive) |
| Cc1cc(=O)oc2c3c(cc(OCC(=O)NC(C)C)c12)OC(C)(C)CC3 | 2.56% (inactive) |
| O=C(O)COc1ccc2c3c(c(=O)oc2c1)CCC3 | 2.84% (inactive) |
| O=c1[nH]c2ccccc2nc1-c1nnnn1C1CCCC1 | 11.3% (inactive) |
| CCOc1ccc(OCCC(=O)N(CC)CC(=O)NCc2cccs2)cc1 | -7.63% (inactive) |
| CC(O)c1nc2ccccc2n1C1CCCCC1 (stereo unspecified) | -9.74% (inactive) |
| COc1ccc(N2C(=O)CC(Sc3nc(C)cc(C)c3C#N)C2=O)cc1 (stereo unspecified) | -7.36% (inactive) |
| O=C(Nc1ccccc1Oc1ccsc1C(=O)O)c1ccccc1F | 3.53% (inactive) |
| COc1cc(C(=O)Nc2cc(C(F)(F)F)ccc2N2CCOCC2)ccc1OCC(=O)N1CCOCC1 | 0.175% (inactive) |
| Cc1cc(C)nc(NC(N)=NCCc2c[nH]c3ccccc23)n1 | -15.7% (inactive) |
| CCOC(=O)c1[nH]cnc1C(=O)NC(C)C | -12.7% (inactive) |
| O=C1c2[nH]nc(-c3ccccc3)c2C(c2ccccc2)N1c1ccccc1 (stereo unspecified) | 9.7% (inactive) |
